# Screens deposited in PubChem BioAssay by Broad Institute.
# T cruzi growth-1: T. cruzi proliferation inhibition; T. cruzi beta-gal in NIH3T3, GalScreen luminescence, 90 h; AID 624255; inhibition, % at 8.34 µM; 77,000 tested, 5.9% active;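 active = mean inhibition above about 93%, with at least 55% of replicates each passing it, limit read from the data, passing the limit was not always enough; inconclusive = only one of those two conditions holds; inactive = neither condition holds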
# Pf Dd2 inh: blocks growth of Plasmodium falciparum Dd2 parasites. 94,000 tested, 2.3% active. activity change, % at 10 µM. AID 1159554. P. falciparum Dd2 growth, SYBR Green, 72 h; active compounds read low; in the data active = activity change below about -80%; inconclusive = no clear call, values can overlap the other calls
# C diff HTS: blocks growth of Clostridium difficile | growth activity, negative = inhibition, % at 16 µg/mL (by protocol) | Clostridium difficile clinical isolate growth, OD600, 24 h; active compounds read low | 86,000 tested, 0.25% active | AID 1259249;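 active = mean growth activity at or below -80% and every replicate also at or below -80%; inconclusive = mean at or below -80% but some replicate above -80%; inactive = mean growth activity above -80%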;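 note: 0% = DMSO wells and -100% = levofloxacin 16 µg/mL wells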
# T cruzi growth-2: inhibitors of T. cruzi proliferation; inhibition, % at 8.35 µM; AID 651739; T. cruzi beta-gal in NIH3T3, GalScreen luminescence, 90 h; shares compounds with T cruzi growth-1; 5,600 tested, 72% active;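 active = mean replicate inhibition above about 95% and at least 55% of replicates individually reaching it, limit read from the data; inconclusive = only one of the two criteria is met; inactive = neither criterion is met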
# T cruzi growth-3: inhibitors of T. cruzi proliferation. shares compounds with T cruzi growth-1. T. cruzi beta-gal in NIH3T3, GalScreen luminescence, 90 h. inhibition, % at 2.09 µM. 5,600 tested, 21% active. AID 651740;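 active = mean inhibition above about 95%, with at least 55% of replicates also reaching it, limit read from the data; inconclusive = meets just one of the two conditions; inactive = meets neither condition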;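 note: plate controls were neutral control median for no effect and positive control median for full effect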
# NIH3T3 tox: kills mouse NIH/3T3 fibroblasts; shares compounds with T cruzi growth-1; cytotoxicity (signal decrease), % at 8.35 µM; 5,600 tested, 14% active; AID 651742; NIH/3T3 viability, CellTiter-Glo ATP luminescence, 90 h;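 active = mean signal decrease across replicates above about 35% based on untreated-well scatter, with enough replicates individually passing, limit read from the data; inconclusive = no rule stated though some were filed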;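 note: 0% = median of neutral control wells and 100% = median of positive control wells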
# NIH3T3 tox 2: cytotoxicity in mouse NIH/3T3 fibroblasts. shares compounds with T cruzi growth-1. NIH/3T3 viability, CellTiter-Glo ATP luminescence, 90 h. inhibition, % at 24.9 µM. 5,600 tested, 56% active;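 active = mean loss of cell viability signal at or above a set limit, and enough replicates individually reaching it; inconclusive = meets only the mean limit or only the replicate share; inactive = meets neither condition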;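 note: 0% = median of neutral control wells and 100% = median of positive control wells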
# * = called active by the depositor; ? = inconclusive; nt = no result shown; + = active, no number. An excerpt weighted towards active compounds, which were near 6.7% of everything screened.
SMILES,T cruzi growth-1,Pf Dd2 inh,C diff HTS,T cruzi growth-2,T cruzi growth-3,NIH3T3 tox,NIH3T3 tox 2
N#Cc1cccc(-c2ccc([C@@H]3[C@H](CO)N4CCCCN(C(=O)Cc5cccnc5)C[C@@H]34)cc2)c1,83,-13,2,nt,nt,nt,nt
COc1ccc(-c2ccc([C@@H]3[C@H]4CN(C(=O)Cc5ccccc5)CCCCN4[C@H]3CO)cc2)cc1,79,-7,4,nt,nt,nt,nt
O=C(Cc1ccncc1)N1CCCCN2[C@H](C1)[C@H](c1ccc(C#Cc3ccccc3F)cc1)[C@@H]2CO,24,-49,0,nt,nt,nt,nt
COC(=O)[C@H]1[C@H](CO)[C@H]2Cn3c(ccc(C4=CCCCC4)c3=O)[C@@H]1N2Cc1cccnc1,21,7,-2,nt,nt,nt,nt
O=C(Cc1ccccc1)N1CCCCN2[C@H](CO)[C@@H](c3ccc(C#CC4(O)CCCC4)cc3)[C@H]2C1,88,-3,0,nt,nt,nt,nt
O=C(Cc1cccnc1)N1CCCCN2[C@H](C1)[C@@H](c1ccc(/C=C/c3ccccc3)cc1)[C@@H]2CO,103*,-13,1,105*,100*,48*,105*
COC(=O)C[C@H]1CC[C@@H]2NC[C@@H](O)COC[C@H]2O1,71,-2,-1,nt,nt,nt,nt
O=C(O)[C@@H]1[C@@H](CO)[C@@H]2Cn3c(ccc(C4=CCCCC4)c3=O)[C@H]1N2CCc1ccccc1,164*,nt,nt,72,12,8,46*
CCN1[C@@H]2c3ccc(-c4cccc(OC)c4)c(=O)n3C[C@H]1[C@H](CO)[C@H]2C(=O)OC,11,6,-1,nt,nt,nt,nt
O=C(Cc1ccccc1)N1C[C@H]2[C@@H](c3ccccc31)[C@@H](CO)N2Cc1ccccc1,42,2,-9,nt,nt,nt,nt
COc1ccc(C#Cc2ccc([C@H]3[C@@H](CO)N4CCCCN(C(=O)Cc5ccccc5)C[C@H]34)cc2)cc1,77,-71,-3,nt,nt,nt,nt
N#Cc1cccc(-c2ccc([C@H]3[C@@H](CO)N4CCCCN(C(=O)Cc5cccnc5)C[C@H]34)cc2)c1,88,2,-3,nt,nt,nt,nt
N#Cc1cccc(-c2ccc([C@H]3[C@H](CO)N4CCCCN(C(=O)Cc5ccccc5)C[C@@H]34)cc2)c1,102*,7,3,90,59,28,42*
COc1ccc(C#Cc2ccc([C@H]3[C@@H](CO)N4CCCCN(C(=O)Cc5ccncc5)C[C@@H]34)cc2)cc1,108*,-45,2,105*,69,41*,64*
O=C(Cc1ccccc1)N1CCCCN2[C@H](C1)[C@@H](c1ccc(-c3ccccc3)cc1)[C@@H]2CO,-2,-26,50,nt,nt,nt,nt
COc1ccc(-c2ccc([C@H]3[C@@H](CO)N4CCCCN(C(=O)Cc5ccccc5)C[C@H]34)cc2)cc1,91,-23,-1,nt,nt,nt,nt
CC=Cc1ccc2n(c1=O)C[C@@H]1[C@@H](CO)[C@H](C(=O)OC)[C@H]2N1C(=O)CC (mixture of isomers),7,nt,-2,nt,nt,nt,nt
O=C(Cc1ccccc1)N1CCCCN2[C@@H](CO)[C@H](c3ccc(-c4ccccc4)cc3)[C@@H]2C1,100*,9,58,103*,75,25,102*
COC(=O)[C@@H]1[C@@H](CO)[C@@H]2Cn3c(ccc(-c4ccccc4)c3=O)[C@H]1N2CC1CCCCC1,11,-8,3,nt,nt,nt,nt
COc1ccc(C#Cc2ccc([C@@H]3[C@@H](CO)N4CCCCN(C(=O)Cc5ccccc5)C[C@@H]34)cc2)cc1,111*,-31,3,90,104*,-1,103*
COc1ccc(-c2ccc([C@H]3[C@@H](CO)N4CCCCN(C(=O)Cc5ccncc5)C[C@H]34)cc2)cc1,88,-4,-5,nt,nt,nt,nt
CN1[C@@H]2Cn3c(cccc3=O)[C@H]1[C@@H](C(=O)NCC1CC1)[C@@H]2CO,-33,nt,17,nt,nt,nt,nt
O=C(Cc1ccncc1)N1CCCCN2[C@H](CO)[C@@H](c3ccc(C#CC4(O)CCCC4)cc3)[C@@H]2C1,105*,9,0,1,-7,9,17
O=C(Cc1ccncc1)N1CCCCN2[C@H](CO)[C@H](c3ccc(C#CC4(O)CCCC4)cc3)[C@@H]2C1,93,13,3,nt,nt,nt,nt
O=C(Cc1ccccn1)N1CCCCN2[C@H](CO)[C@H](c3ccc(Br)cc3)[C@H]2C1,70,1,-6,nt,nt,nt,nt
SMILES,T cruzi growth-1,Pf Dd2 inh,C diff HTS,T cruzi growth-2,T cruzi growth-3,NIH3T3 tox,NIH3T3 tox 2
COC(=O)[C@H]1[C@H](CO)[C@H]2Cn3c(ccc(-c4ccccc4F)c3=O)[C@@H]1N2C(C)=O,41,7,-4,nt,nt,nt,nt
COc1ccc(OC(=O)N(C)C[C@H]2OCc3ccccc3-c3c(n(C)c4ccccc34)C(=O)N([C@@H](C)CO)C[C@@H]2C)cc1,nt,-75,5,nt,nt,nt,nt
O=C(Cc1cccnc1)N1CCCCN2[C@@H](CO)[C@@H](c3ccc(/C=C/c4ccccc4)cc3)[C@@H]2C1,108*,-47,22,97*,68,7,106*
O=C1CNC[C@@H]2[C@@H](c3ccc(Br)cc3)[C@H](CO)N12,nt,-3,23,nt,nt,nt,nt
CC=Cc1ccc2n(c1=O)C[C@H]1[C@H](CO)[C@@H](C(=O)OC)[C@@H]2N1CC1CCCC1 (mixture of isomers),nt,4,0,nt,nt,nt,nt
COC(=O)[C@H]1[C@H](CO)[C@H]2Cn3c(ccc(-c4ccccc4F)c3=O)[C@@H]1N2CC1CCCC1,+,nt,-9,55,-7,2,45*
O=C(Cc1ccccc1)N1CCCCN2[C@H](C1)[C@@H](c1ccc(C#Cc3ccccc3)cc1)[C@@H]2CO,115*,-34,-2,98*,73,?,103*
CC=Cc1ccc2n(c1=O)C[C@H]1[C@H](CO)[C@@H](C(=O)OC)[C@@H]2N1CC1CC1 (mixture of isomers),47,3,0,nt,nt,nt,nt
CC=Cc1ccc2n(c1=O)C[C@@H]1[C@@H](CO)[C@H](C(=O)OC)[C@H]2N1CC1CCOCC1 (mixture of isomers),50,nt,-10,nt,nt,nt,nt
CCOC(=O)[C@@H]1[C@@H]2NC(=S)N[C@@]1(C)Oc1ccccc12,nt,nt,3,nt,nt,nt,nt
COc1ccc(-c2ccc([C@@H]3[C@@H](CO)N4CCCCN(C(=O)Cc5ccccc5)C[C@@H]34)cc2)cc1,75,3,3,nt,nt,nt,nt
COC(=O)[C@@H]1[C@@H](CO)[C@@H]2Cn3c(ccc(-c4cccc(OC)c4)c3=O)[C@H]1N2C(=O)c1ccccc1F,-8,7,-3,nt,nt,nt,nt
COc1ccc(C#Cc2ccc([C@@H]3[C@@H](CO)N4CCCCN(C(=O)Cc5ccncc5)C[C@@H]34)cc2)cc1,117*,-75,28,104*,76,21,102*
O=C(Cc1ccccc1)N1CCCCN2[C@H](C1)[C@H](c1ccc(C#Cc3ccccc3)cc1)[C@@H]2CO,131*,-8,5,104*,57,33,104*
